Among all 2,100 compounds or so, about 260 (12%) were called active. Another 58% or so got no clear call; they are omitted. The list shows a part of the results. Values without a mark were called inactive. Calls come from the whole dose curve; as a rule, active = well fitted cell-killing curve with a large enough effect; inconclusive = small, poorly fitted or top-dose-only effect, or effect the other way; inactive = flat fitted curve, though single readings scatter.
assay: Viability Counterscreen for Confirmatory qHTS for Inhibitors of ATXN expression; details: HEK-293 ATXN2-luc cells viability, CellTiter-Fluor, 24 h; activity change, negative = cytotoxicity: at the top concentration; note: nearly all actives have a fitted effect of over 50% in size
Method in brief: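 Cells with an ATXN2-luciferase reporter were dosed in a dilution series for 24 h at 37 degrees C. Viability was read first with Gly-Phe-AFC at 25 uM final (fluorescence, ex 405/em 540), then SteadyGlo luminescence. Medium-only wells defined 100% inhibition.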
Potency is the fitted concentration of half-maximal effect.

Structure (SMILES)	activity change, negative = cytotoxicity	Potency
Cc1ccc(CN2CCC(c3nc4ccc(Cl)cc4[nH]3)CC2)cc1	-21.1% [at 57.5 µM]	
Cc1ccc2nc3cc([N+](=O)[O-])cc([N+](=O)[O-])c3cc2c1		17.8 µM (active)
O=c1ccc2ccccc2c2ccccc12		17.8 µM (active)
Cc1nn(-c2ccccc2)c(N2CCCC2)c1/C=N/NC(=O)c1cc2ccccc2cc1O	-15.2%	
O=C(c1ccco1)N(CCCN1CCOCC1)c1nc(-c2ccc(Cl)cc2)cs1	-12.7%	
NS(=O)(=O)c1ccc(Nc2nc(-c3ccc(F)cc3)cs2)cc1	-8.41%	
O=C(c1cccc(Cl)c1)c1nn(-c2ccccc2)c(=O)cc1C(F)(F)F		35.5 µM (active)
NC(=O)CC(NC(=O)Cc1ccc(Br)cc1)c1ccc(NC2CCCC2)c([N+](=O)[O-])c1 (stereo not given)	-17.4%	
CCOC(=O)COc1ccc(Br)cc1/C=C/c1[nH]c(=O)[nH]c(=O)c1[N+](=O)[O-]	-26.2%	
CCN(CC)S(=O)(=O)c1cccc(C(=O)N/N=C(\C)c2ccc(O)cc2O)c1	-17.5% [at 57.5 µM]	
N#Cc1nc(COc2ccc(-c3ccccc3)cc2)oc1NCc1cccnc1	-11.9%	
Cn1c(SCc2ccc(C(C)(C)C)cc2)nnc1C1COc2ccccc2O1 (stereo not given)	-21.7%	
Cc1cccc(/C=C/C(=O)c2ccc([N+](=O)[O-])o2)c1		3.55 µM (active)
CCOC(=O)c1c(NC(=O)COC(=O)c2ccccc2NC)sc(C(=O)N(C)C)c1C	-22.4%	
CC(=O)c1cccc(-c2csc3ncnc(Sc4nnnn4C)c23)c1		11.2 µM (active)
NS(=O)(=O)c1ccc(CCNC(=O)COC(=O)/C=C/c2cc(Br)ccc2F)cc1	4.96%	
CC1CCCCN1S(=O)(=O)c1ccc(C(=O)Nc2nnc(-c3ccccc3Cl)o2)cc1 (stereo not given)	-5.8%	
O=C(Nc1nc(-c2ccc(F)c(F)c2)cs1)Nc1ccc(F)cc1F		2.82 µM (active)
Cc1cnc(NC(=O)C2CC(=O)N(c3cccc(Cl)c3)C2)s1 (stereo not given)	-21%	
Cc1cc(C(=O)N/N=C/c2cc(Br)ccc2OC(=O)c2ccccc2)n[nH]1	-18.4%	
CCOC(=O)C(C(C)=O)c1c(Br)c(O)c(O)c2c(C(=O)c3ccc(C)cc3)coc12 (stereo not given)		15.8 µM (active)
CCOc1cc(/C=N/Nc2cc(C)nc(-n3nc(C)cc3C)n2)ccc1O		3.98 µM (active)
COc1c(C)cccc1C(=O)Nc1ccc(N2CCN(C(=O)c3ccccc3C)CC2)cc1		25.1 µM (active)
O=[N+]([O-])c1cc(Cl)c(O)c2ncccc12		11.2 µM (active)
COc1ccc(C(=O)NC(=C(Cl)Cl)S(=O)(=O)c2ccc(C)cc2)cc1	-18%	

Structure (SMILES)	activity change, negative = cytotoxicity	Potency
Nc1ccc2c(c1)OC1(CCCC1)O2	-8.89%	
CCN1CCS/C1=C\C=C\C1=[N+](CC)CCS1		25.1 µM (active)
CC(=O)Nc1ccc(CNc2nc(NC(C)C)nc3cc(-c4ccccc4)sc23)cc1		25.1 µM (active)
O=C(NN=C1CCCC1)c1cc(-c2ccc(F)cc2)nc2ccccc12	-13.9% [at 57.5 µM]	
COc1ccc([C@@]2(C(C)C)ON(c3ccccc3C(F)(F)F)C2=O)cc1	-9.94%	
CC(NC1=CC(=O)c2cccnc2C1=O)C(O)c1ccccc1 (stereo not given)		31.6 µM (active)
COc1ccc(/C=C2\CN(Cc3ccccc3)C/C(=C\c3ccc(OC)c(O)c3)C2=O)cc1O		12.6 µM (active)
CCN(c1ccccc1)S(=O)(=O)c1ccc(C(=O)N(CCCN(C)C)c2nc3c(C)cccc3s2)cc1		20 µM (active)
CCCc1nc(NC2CCCCC2)c(C#N)c2c1COC(C)(C)C2	4.08%	
CC(C)N(Cc1ccccc1)C(=O)/C=C/c1ccccc1[N+](=O)[O-]	-23.4% [at 57.5 µM]	
CCCc1nc2c(c(=O)c3ccccc3n2C)c(=O)n1C1CCCCCC1		28.2 µM (active)
CCCCSc1nc(C)cc(SCC(=O)N/N=C/c2cccc(OC)c2O)n1	-21.9%	
COc1cccc(N2CCN(c3nc(-c4ccccc4C)cc(=O)[nH]3)CC2)c1	-27.9%	
Cc1ccc(Cn2ncc3c(NN)ncnc32)cc1	-26.4% [at 57.5 µM]	
COc1ccc(/C=C2/CSC/C(=C/c3ccc(OC)c(OC)c3)C2=O)cc1OC		11.2 µM (active)
CN(c1ccc(OCC(=O)N2CCN(c3ccc(F)cc3)CC2)cc1)S(=O)(=O)c1cccs1	-11.9%	
Cc1cccn2c(Nc3ccccc3)c(-c3ccccn3)nc12	-19% [at 57.5 µM]	
CCCCC(=O)NNC(=S)NC(=O)c1ccc(C)cc1	-5.51%	
CN(C)CCNc1ncnc2c1sc1nc(N3CCOCC3)c3c(c12)CC(C)(C)SC3		22.4 µM (active)
O=C(CSc1nc2ncc(Br)cc2[nH]1)Nc1ccccc1-c1ccccc1	-20.4% [at 57.5 µM]	
O=c1c2c(nc3c(-c4cccc(Br)c4)c[nH]n13)CCCC2		12.6 µM (active)
CC(=O)c1sc(NC(=O)c2cc(-c3ccccc3)nn2-c2ccccc2)nc1C	-12%	
CNc1ccc(Br)cc(C(=O)/C=C/c2ccc3c(c2)OCO3)c1=O	-17.3%	
Cc1ccc(NC(=O)C2CCN(S(=O)(=O)c3ccc(N4CCCC4=O)cc3)CC2)cc1Cl	-8.48%	
O=C(C1CCC(CNS(=O)(=O)c2cccs2)CC1)N1CCN(c2ccc(F)cc2)CC1 (stereo not given)	-23%	

Structure (SMILES)	activity change, negative = cytotoxicity	Potency
CCOc1ccc(C(=O)Nc2ccc(Cc3ccncc3)cc2)cc1Br	-20.8% [at 57.5 µM]	
CCc1ccc(C(=O)NNC(=O)C2CCN(c3ncnc4sc(C)c(C)c34)CC2)cc1	-21.9%	
Cc1c(C(=O)N/N=C/c2c(O)ccc3ccccc23)nnn1-c1nonc1N	-20.6%	
OC[C@@H]1[C@@H](c2ccc(F)cc2)C(c2ccccc2)=NN1c1ccccc1	28.7% [at 57.5 µM]	
COc1cccc(CN2CCC2(C)C(=O)Nc2cccc3cccnc23)c1OC (stereo not given)	-28.3%	
CCN1CC2=C(OC(N)=C(C#N)C2c2cccs2)/C(=C\c2cccs2)C1 (stereo not given)	-21.6%	
O=C(Nc1ccc(Br)cc1)c1cccc(OC(=S)N2CCOCC2)c1	-8.47%	
COc1cc(C(=O)N/N=C(\c2ccccc2)c2ccccn2)cc(OC)c1OC		2.24 µM (active)
COc1cc(C=CC(=O)c2cc(OC)c(OC)c(OC)c2)cc(OC)c1OC		17.8 µM (active)
Cc1ccc(Nc2c(-c3ccccn3)nc3cccc(C)n23)cc1		8.91 µM (active)
CCc1ccc(-c2nc(CS(=O)CC(=O)NCc3ccco3)c(C)o2)cc1 (stereo not given)	-6.43%	
Cc1ccc2nc(-c3ccccn3)c(NC3CCCC3)n2c1	-22.4%	
COC(=O)c1ccc(N2CCOCC2)c(NC(=O)Nc2cccc(OC)c2)c1	-8.48%	
CC(C)(C)NCC(=Cc1ccccc1)C(=O)c1ccccc1		3.55 µM (active)
COc1cc(/C=N/Nc2ccc(Cl)c(C(=O)O)c2)ccc1OC(=O)c1ccco1	1.6%	
COc1ccc(/C=C/C(=O)Nc2cccc(S(=O)(=O)N3CCCC3)c2)cc1OC	-3.83%	
CCCNC(=O)c1ccc2c(=O)c(O)c(-c3ccc(F)cc3)[nH]c2c1	-12.7% [at 57.5 µM]	
Cc1ccc(Cc2cnc(NC(=O)/C(C#N)=C/c3ccc(-c4cccc([N+](=O)[O-])c4)o3)s2)cc1		22.4 µM (active)
Cn1c(/C=C/c2ccc(Cl)cc2)c([N+](=O)[O-])c(=O)n(C)c1=O		22.4 µM (active)
COc1ccc(C2CC(c3ccccc3Cl)=NN2c2ccc(S(N)(=O)=O)cc2)cc1 (stereo not given)	1.38% [at 57.5 µM]	
Cc1cc(Cl)c(C(=O)Nc2cccc(C(F)(F)F)c2)c(C)n1	-20.8% [at 57.5 µM]	
CCOC(=O)c1c(NC(=O)COC(=O)Cn2cnc3ccccc32)sc(C)c1C	-16.8% [at 57.5 µM]	
Cc1ccc(/C=C2\SC(=S)N(CCCC(=O)Nc3cccnc3)C2=O)cc1		31.6 µM (active)
NNc1ncnc2sc3c(c12)CCC3	-29.5% [at 57.5 µM]	
CCCNC(=O)c1ccc2c(=O)c(O)c(-c3ccc(C)cc3)[nH]c2c1	-21.6% [at 57.5 µM]	

Structure (SMILES)	activity change, negative = cytotoxicity	Potency
CCN(CC)CCNc1ccnc2cc(Cl)ccc12	-14%	
CCCC1CCC(c2ccc(C(=O)NN)cc2)CC1 (stereo not given)	-2.67%	
COc1cccc(/C=N/Nc2nc3ccccc3n3cnnc23)c1O	-9.86%	
CCN(CC)S(=O)(=O)c1ccc(N/N=C/c2cc(OC)ccc2O)nc1	-10.2%	
CC1(C)Cc2ccccc2C2=NNC(=O)C2=N1		28.2 µM (active)
CCN(CC)c1ccc(/C=N/NC(=O)CNC(=O)C2COc3ccccc3O2)c(O)c1 (stereo not given)	-22.3%	
COc1ccc(-c2nnc(NC(=O)c3ccc(S(=O)(=O)N4COCC4(C)C)cc3)o2)cc1	-23.2%	
Cn1nccc1C(=O)N1CCCC(C(=O)c2cccc3ccccc23)C1 (stereo not given)	-20.1% [at 57.5 µM]	
OC[C@@H]1CN(Cc2ccc(-c3ccccc3)cc2)C[C@H](n2cnc3c(Nc4ccccc4)ncnc32)O1		20 µM (active)
C/C(=N\NC(=O)CN1CCCCC1)c1ccccc1O	-9.43%	
Cc1c(N/N=C(\C#N)C(=O)c2ccccc2)c(=O)n(-c2ccccc2)n1C		12.6 µM (active)
Cc1cc(C)c(C)c(OC(=O)c2sc(Cl)nc2C)c1		28.2 µM (active)
Cc1cc(C)n(-c2ccc(C(=O)N3CCN(S(=O)(=O)c4cccc(Br)c4)CC3)cc2)n1	-15.9%	
COc1ccc(-c2c[n+]3c4n2CCCCC4=C(c2ccc(Br)cc2)C3)cc1	-28.7%	
c1ccc2c(c1)c1c(c3ccccc32)CN2CCCC2C1 (stereo not given)	-16.7% [at 57.5 µM]	
C=CCN1C=CC(=O)[C@@H](OC(=O)Nc2ccc(Br)cc2)[C@H]1c1ccccc1Br	-15.2%	
CCOC(=O)c1c2ccc(OCC(=O)N/N=C/c3ccc(C)cc3)cc2n2ccccc12	-23% [at 57.5 µM]	
Cc1cc(C)c(C(O)c2ncc(-c3cccc4ccccc34)[nH]2)c(C)c1 (stereo not given)	-7.41%	
O=C(CN1C(=O)c2ccccc2S1(=O)=O)Nc1ncc(Cl)cc1Cl	0.426%	
CCOc1ccccc1NC(=O)N1CCC(c2nc3ccccc3[nH]2)CC1	-18.1%	
COc1cc(OC)c(OC)cc1/C=C1\CC(C)C/C(=C\c2cc(OC)c(OC)cc2OC)C1=O (stereo not given)		17.8 µM (active)
CCN(CC)c1ccc(/C=C/c2cccc[n+]2C)c(OC)c1		12.6 µM (active)
COc1ccc(CN2CCCN(S(=O)(=O)c3ccc(Br)cc3)CC2)cc1	-10.5% [at 57.5 µM]	
O=C(NC(Nc1nc2ccc([N+](=O)[O-])cc2s1)(C(F)(F)F)C(F)(F)F)c1ccccc1		2.24 µM (active)
CCCOc1ccc(C(=O)NC(=S)NNC(=O)c2c(-c3ccccc3)noc2C)cc1	1.64%	

Reference: PubChem BioAssay AID1745850 (National Center for Advancing Translational Sciences (NCATS), 2022)
